# According to publication PMC6212790, “How bacterial xenogeneic silencer rok distinguishes foreign from self DNA in its resident genome”:
# Whole data set: some 33,000 sequences, median “e-score” near -0.038, cut for the highest 2% near 0.33. The sample as a whole holds a higher share of the highest values than the screen did.
# Target: T1, GST-Rok-C97-191 (Bacillus subtilis subsp. subtilis str. …, UniProt O34857 97-191)
# T1 sequence: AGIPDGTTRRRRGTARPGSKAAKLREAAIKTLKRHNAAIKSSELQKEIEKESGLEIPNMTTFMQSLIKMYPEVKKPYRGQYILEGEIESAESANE
# Test: protein binding microarray; Rok is a gene silencer of Bacillus subtilis; high values mean tight binding
# Conditions: protein: recombinant; tags: GST (pTH5325, pDEST15-Magic modified); dsDNA, one strand shown
# In short: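 Each has a 25-mer constant primer and a 35-mer variable part from a de Bruijn sequence of order 10, covering every non-palindromic 8-mer at least 32 times (palindromic 16). Preference for each 8-mer is given as a rank-based, unitless enrichment score (E-score). Its range runs from 0.5 (most favored) to −0.5 (most disfavored).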
row,Sequence,binding signal [E-score]
1,AACTAGAC,0.193
2,ATCTACTG,0.423
3,AGCTCGTA,0.00298
4,CTGCGCCC,-0.144
5,ACCTATTC,0.0409
6,AAACTGTT,-0.043
7,CTACTTTA,0.337
8,ACCGGAAA,-0.1
9,AATTGGTC,-0.0353
10,CGGTAAAA,0.242
11,GGTCCCAA,-0.183
12,TATGCCCA,-0.134
13,CACGAAGC,-0.104
14,ATATAGCC,0.135
15,ATAGGGAC,-0.176
16,ATAATATG,0.244
17,CGTAATTA,0.318
18,ATGCTACC,0.00967
19,ATAATTCG,0.213
20,ATAGATAT,0.415
21,CAAAATCG,0.0988
22,CAGTAGTA,0.362
23,GATACATA,0.377
24,AACTAAGA,0.223

row,Sequence,binding signal [E-score]
1,GTACATAC,0.172
2,CATAATAA,0.281
3,AGTATATG,0.264
4,GTAGTACA,0.272
5,CAAACGCC,-0.166
6,ATTGGTAG,0.38
7,CATAACGC,0.0154
8,CATAGCTA,0.304
9,ATCTAGGC,0.0159
10,AACTAACA,0.126
11,GGGTAGAA,0.384
12,CAATTTTA,0.234
13,ATCTATAA,0.355
14,CAGGTCTC,-0.144
15,ATAACTAA,0.249
16,CCTAATTA,0.28
17,CATCATAG,0.00873
18,AGCTAATC,0.102
19,AATTTATG,0.209
20,GGGTAGCA,-0.148
21,CGTGTTAC,0.0253
22,AAGTAGAC,0.021
23,AGCGTAAG,-0.0539
24,AAGATAAA,0.314

row,Sequence,binding signal [E-score]
1,CCTGACCA,-0.111
2,GTATACCA,0.267
3,ATAGTGTG,0.0365
4,AGATATTG,0.186
5,AAAGTGAC,-0.0335
6,ATTTCTCA,0.126
7,GATCAATA,0.0798
8,TATATAGA,0.397
9,CAAGAAAC,0.224
10,GCGGTTCC,-0.143
11,ATAGAAAC,0.326
12,TAGTTATA,0.39
13,GCATCCAA,-0.0621
14,GTTTTCAA,-0.105
15,ATCGTAGC,-0.0487
16,CTATCTAA,0.282
17,ACCGCCGA,-0.0492
18,AATTCTAT,0.286
19,ATAGTTCC,0.143
20,ACAAACCG,-0.027
21,TGTATACA,0.37
22,AACCCCTG,-0.151
23,ATAAACTA,0.359
24,CTACTGTA,0.384

row,Sequence,binding signal [E-score]
1,ACAGCAAG,-0.0495
2,CGTCCACC,-0.198
3,ACAAACTC,0.00994
4,AATATAAT,0.23
5,AGATTCTC,0.00255
6,CTGCCTTC,-0.104
7,CGGAGTCC,-0.199
8,ATAGATAA,0.325
9,CGGTAGTC,0.174
10,GAAATCTC,0.209
11,ATTTTTAC,0.328
12,TATTAATA,0.352
13,ACGTGCCT,-0.189
14,AGGTCACA,-0.186
15,AGCTTTCG,-0.16
16,TTATCCAA,0.108
17,CTCTTTAC,0.0967
18,CCAGTAGA,0.176
19,CATTCTAC,0.384
20,AAAGTTAG,0.156
21,ATCTACCA,0.469
22,CAGGAATG,-0.083
23,CTTTGCTC,-0.124
24,ACTGGGCT,-0.135

row,Sequence,binding signal [E-score]
1,TACTACAA,0.303
2,ATAAATAG,0.252
3,GATTGCTA,0.18
4,CTATATGC,0.209
5,AAACTACC,0.473
6,ATAGTACA,0.347
7,CTGTAAAA,0.0478
8,ATAAAAAT,0.28
9,CTAAGACC,-0.137
10,ACCTTCCG,-0.0992
11,CATGTACA,0.317
12,CCGTACTC,0.0243
13,CCTCTTCA,-0.193
14,AAACAAGA,0.025
15,CTTCTACA,0.273
16,AACATCGA,0.134
17,ACTCGGTA,0.286
18,ATGCCCGA,-0.167
19,TACCGGAA,-0.0058
20,AGTAAATG,0.205
21,CGTGCACC,-0.199
22,ATATCTTA,0.26
23,ACTAGATC,0.335
24,GAGTACTA,0.0418

row,Sequence,binding signal [E-score]
1,GTTTTATA,0.122
2,AAGATATG,0.117
3,TGCCGAAA,-0.0675
4,AAATACGA,0.0254
5,AGTAGGTC,0.159
6,AGCCGTTC,-0.05
7,GAGTAGTA,0.305
8,GAACAGAC,-0.0366
9,AGATAGAT,0.349
10,GTAGTAAC,0.307
11,CAACTAGA,0.255
12,AGGTAGTA,0.328
13,GTATACTA,0.338
14,CTACAAAC,0.114
15,CTTTACTC,-0.199
16,ATATACTC,0.293
17,CGAAACAA,0.0284
18,ATGACGGG,-0.176
19,CAAGCCTG,-0.132
20,AATATAGT,0.337
21,CCCAACTA,0.257
22,ACTAAGGA,0.268
23,CAATGACG,-0.168
24,CTTTCTAC,0.447

row,Sequence,binding signal [E-score]
1,AAAACTAT,0.415
2,CAGGGCTA,-0.0484
3,AATAGCGC,0.114
4,ATATTTTA,0.384
5,GAGGTATA,0.243
6,GGTTTGGA,-0.0233
7,GAAGAAAC,0.108
8,ATAAACTG,0.199
9,AAATAGCA,0.0458
10,AAAATCTA,0.339
11,ATGTAAAA,0.351
12,CCGTCGAA,0.0267
13,AGCTACAA,0.209
14,CAACAAGA,-0.163
15,CAAAACAA,-0.0275
16,AGTAGCTG,0.233
17,CTAATGTA,0.185
18,GACTATTA,0.165
19,AGAGCCAG,-0.194
20,ATTAAAAT,0.218
21,CGGATACC,0.0204
22,CCTAATCC,0.0562
23,TATAAAAA,0.244
24,CAGTGGGA,-0.131

row,Sequence,binding signal [E-score]
1,GGCTAGAC,-0.152
2,AACTAGCC,0.107
3,GCCCATTA,-0.125
4,AAACTAAG,0.251
5,CTAGTTGA,0.2
6,CGAATCAA,-0.196
7,ATATTACA,0.304
8,ACAACTTG,0.173
9,AAGCAAGT,-0.0255
10,ATTTTTAA,0.146
11,AACTACTT,0.392
12,ATTCAGTC,0.00215
13,ATTTGTAC,0.333
14,GAGTTTAA,0.0511
15,CCATGCTA,0.153
16,CCCATTTC,0.0795
17,TTCTACAA,0.362
18,ACTAGATA,0.403
19,AATTTATA,0.373
20,AAATAGGT,0.314
21,ATAGTTCA,0.265
22,AGCTAGTC,0.104
23,CTAGAGAC,0.0353
24,AAACTAAT,0.36

row,Sequence,binding signal [E-score]
1,GTCAGGAC,-0.147
2,GTACTACA,0.296
3,GATAAAGC,-0.0584
4,AACATATT,0.24
5,AAGCATGG,-0.183
6,ATGCCCTA,-0.00598
7,ACTAAATA,0.354
8,GTGACCGA,0.048
9,ACCATAAC,0.0976
10,AACTAGCG,0.256
11,ATGTAAAC,0.031
12,AATATTGG,-0.0277
13,CGCTACGA,0.0242
14,ACACAACT,0.0324
15,TCACTAGA,0.155
16,AGAAAAGC,0.217
17,GATAGAAC,0.289
18,ACATATTA,0.304
19,GTACCCAA,-0.0765
20,CAGTATAA,0.213
21,CTTGTATA,0.18
22,GTACTGCA,0.119
23,GGTAGCTA,0.357
24,AACATCAT,0.00751

row,Sequence,binding signal [E-score]
1,AAATCTAT,0.4
2,CACGTATA,0.228
3,GATATACC,0.153
4,CTTCAGAC,-0.188
5,GATATAAC,0.297
6,ACGACCTA,0.00188
7,CATTACTA,0.32
8,ACGTTTTC,0.12
9,GTACCATA,0.362
10,ACCTTGCT,-0.156
11,CTAGAAAC,0.34
12,GTATATCA,0.216
13,ACTATAGA,0.241
14,GTCTACTA,0.29
15,TACCGGTA,0.355
16,CAAATGTA,0.269
17,AATTTACC,0.345
18,CTGACAAG,-0.143
19,GTTTGTTA,0.13
20,AGTTCTAA,0.142
21,AGACCTGG,-0.167
22,CTACCATC,0.421
